SKN-1 inh: C. elegans SKN-1 inhibition; C. elegans VP596 Pgst-4::GFP/RFP ratio, acrylamide-induced, 24 h; inhibition, % at 21.8 µM; 0.49% of 360,000 active;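 active = interference check ratio from 0.5 to 1.5 plus GFP to RFP signal ratio inhibition reaching or exceeding a fixed threshold, cut at about 30% in these data, passing the limit was not always enough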
Vif imaging: blocks HIV Vif function. 0.35% of 340,000 active. HEK293T cells, Vif self-association by quenched fluorescence, imaging, 24 h. inhibition, % at 7.49 µM; in the data active = inhibition above about 50%, passing the limit was not always enough
SMARCA2 act: increases SMARCA2 function in MMTV reporter cells. MG213 cells, MMTV-luciferase reporter, dexamethasone, overnight. activation, % at 9.1 µM. 1% of 370,000 active. AID 652017; in the data active = activation above about 7.8%;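 note: 0% = vehicle wells and 100% = reference activator wells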
NadD block: inhibitors of Staphylococcus aureus NadD | purified NadD enzyme, colorimetric absorbance read-out | inhibition, % at 20 µM | 0.78% of 360,000 active; in the data active = inhibition above about 26%
NR3A LBD binder: NR3A (human) ligand-binding domain modulation; AID 1259313; 2.5% of 340,000 active; NR3A LBD differential scanning fluorimetry, Tm shift; 0% = protein alone, 100% = glycine-bound protein; Tm shift relative to glycine control, % at 25 µM;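 active = melting temperature shift of at least 10% of the positive control shift, at one fixed dose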
esBAF inh: SWI/SNF esBAF complex inhibition; 2% of 350,000 active; mouse ES cells, Bmi1-luciferase knock-in reporter, 24 h; 100% = twice the neutral-well signal; AID 602393; reporter increase, % at 12.5 µM; in the data active = activation above about 40%;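 note: 0% = median of the plate's neutral control wells and 100% = double that signal; a rise in the Bmi1 reporter signal indicates esBAF inhibition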
NadD conf: NadD (S. aureus) inhibition, single concentration confirmation | 13% of 2,000 active | inhibition, % at 20 µM | shares compounds with NadD block | purified S. aureus NadD, colorimetric enzyme assay; in the data active = inhibition mostly above about 42%, no sharp cut-off; inactive = mostly below about 42%
* marks the source's active call; other numbers are inactive results. Compounds with a hit are over-represented: about 5.2% of the library has one in this group of screens.

What do the screens show for `COC(=O)[C@H]1[C@H](CO)[C@H]2Cn3c(ccc(-c4ccccc4)c3=O)[C@H]2N1C(=O)CC1CC1`?
esBAF inh: 1

How did COc1ccccc1C(=O)Nc1ccc2c(c1)nc1n2CCN(C2CCCCC2)C1 do in these assays?
SKN-1 inh: 12; Vif imaging: -3; SMARCA2 act: 2; NadD block: 35*; NR3A LBD binder: 0; esBAF inh: -5; NadD conf: 2

How did COc1ccc(N=CC2=C(O)c3ccccc3C2=O)cc1 do in these assays?
SKN-1 inh: 15; Vif imaging: 3; SMARCA2 act: 2; NadD block: -16; NR3A LBD binder: -2

How did Nc1cc2nc[nH]c2cc1N do in these assays?
SKN-1 inh: 2; Vif imaging: 4; SMARCA2 act: 2; NadD block: 39*; NR3A LBD binder: 1; NadD conf: 37

What do the screens show for `Cc1ccc(C(=O)NN2CC(O)=C(c3nc(-c4cccc([N+](=O)[O-])c4)cs3)C2=N)cc1`?
SKN-1 inh: 14; Vif imaging: 1; SMARCA2 act: -1; NadD block: 33*; NR3A LBD binder: 5; NadD conf: -4

What do the screens show for `O=C(/C=C/c1ccc2ccccc2c1)c1ccoc1`?
SKN-1 inh: 1; Vif imaging: 5; SMARCA2 act: 2; NadD block: 30*; NR3A LBD binder: -2; esBAF inh: 13; NadD conf: -4

What do the screens show for `CCN=C1NN=C(c2cc(C)n(Cc3ccco3)c2C)CS1`?
SKN-1 inh: 1; Vif imaging: 7; SMARCA2 act: -9; NadD block: 37*; NR3A LBD binder: -4; NadD conf: 7

What do the screens show for `O=c1oc2ccc3ccccc3c2cc1-c1nnc(-c2cccs2)o1`?
SKN-1 inh: 1; Vif imaging: 5; SMARCA2 act: 1; NadD block: 50*; NR3A LBD binder: -7; NadD conf: 10

What do the screens show for `O=C(N[C@H]1CC[C@H](CCNC(=O)C2CCOCC2)O[C@@H]1CO)c1ccncc1`?
esBAF inh: -7

Results for CC(C)NC(=O)N(C)C[C@H]1Oc2ccc(NC(=O)Nc3ccc4c(c3)OCO4)cc2CC(=O)N([C@H](C)CO)C[C@H]1C ?
esBAF inh: 4

How did CCOc1ccc(/C=C/C(=O)c2cc(Br)ccc(=O)c2O)cc1 do in these assays?
SKN-1 inh: 0; Vif imaging: 7; SMARCA2 act: -7; NadD block: 32*; NR3A LBD binder: -18; NadD conf: 15

Results for COc1ccc(NC(=O)N(C)C[C@@H]2Oc3ccc(NS(=O)(=O)c4ccc(F)cc4)cc3C(=O)N([C@H](C)CO)C[C@@H]2C)cc1 ?
esBAF inh: -4

Results for Cc1cccc(NC(=O)c2cc(NC(=O)c3ccccc3)ccc2N2CCCCC2)c1 ?
SKN-1 inh: -2; Vif imaging: -3; SMARCA2 act: -2; NadD block: 32*; NR3A LBD binder: -5; esBAF inh: -9; NadD conf: 20

What do the screens show for `Cc1cnc(C(=O)OCC(=O)Nc2c(Cl)cc(Cl)cc2Cl)cn1`?
SKN-1 inh: -5; Vif imaging: -6; SMARCA2 act: -1; NadD block: 1; NR3A LBD binder: -1; esBAF inh: -6

What do the screens show for `N=C1/C(=C/c2ccc(-c3cccc(C(=O)O)c3)o2)C(=O)N=C2SC(CC(=O)N3CCOCC3)=NN12`?
SKN-1 inh: 5; Vif imaging: 0; SMARCA2 act: 1; NadD block: 6; NR3A LBD binder: -1; esBAF inh: 11

What do the screens show for `C[C@@H]1CN([C@H](C)CO)C(=O)c2cc(C3=CCCC3)cnc2O[C@H]1CN(C)C(=O)C1CCOCC1`?
esBAF inh: -3
